The values that follow come from PubChem BioAssay (Tox21).

Records with an inconclusive call do not appear. Values without a mark were called inactive. Calls follow the shape of the dose curve; as a rule, active = well fitted activation curve with a large enough effect in the repeat runs; inconclusive = weak or mixed curves; inactive = flat fitted curve, though single readings scatter.
% is scaled to controls: 0 for no effect and ±100 for the full control effect.

The first assay in a line: A CellTox Green Cytotoxicity Assay to monitor cytotoxicity in HepG2 cells - 32 hour (AID 1224883). Also: nearly all actives have a fitted effect of over 50% in size. The following applies: CellTox Green fluorescence; series mostly up to 76.8 µM; cytotoxicity increase: at the top concentration. In a few lines:
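Fluorescent DNA-binding dye, 600 HepG2 cells/well, 5 h preincubation then compound in DMSO; same plates read at 0–40 h, 37 C.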
On to `CC(C)(C)c1n[nH]c(=S)n(N)c1=O`, for which the “cytotoxicity increase” value is -12.2%.
The same measure, in the same setting: then `CC(C)C(=O)OCCc1ccccc1`, with 0.154%; and `CC(=O)Nc1ccc(S(=O)(=O)Cl)cc1`, with -16.3%.
Still for that read-out and setting: then `CCCCOC(=O)c1ccccc1`, with -1.04%.
The same measure, in the same setting: then `CCCCCCN`, with -3%; and `Cc1ccccc1OCC(O)CO` (centres undefined), with 7.19% [at 35.3 µM].
Take `COC(=O)C1CC(=O)C(C(=O)OC)CC1=O` (centres undefined): the cytotoxicity increase is -7.66% [at 6.97 µM].
Regarding `Cc1cccc(OCC(O)CNC(C)(C)C)c1C` (centres undefined), the “cytotoxicity increase” value was 2.44% [at 35.3 µM].
As to `OCCC(F)(F)C(F)(F)C(F)(F)C(F)(F)C(F)(F)C(F)(F)C(F)(F)C(F)(F)F`, the “cytotoxicity increase” value was 1.27%.

Another assay is described as follows: A CellTox Green Cytotoxicity Assay to monitor cytotoxicity in HEK293 cells - 8 hour (AID 1224884). Also: nearly all actives have a fitted effect of over 35% in size. The following applies: CellTox Green fluorescence; series mostly up to 76.8 µM; cytotoxicity increase: at the top concentration. In a few lines: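 Homogeneous no-lysis format: HEK293 cell suspension mixed with CellTox Green reagent, seeded, incubated 5 h at 37 C/5% CO2, then dosed by pintool with compound in DMSO.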
Regarding `Cc1cccc2nccnc12`, the “cytotoxicity increase” value was 24.2%.
Same read-out and setting: under `CN(C)C(=O)CNC(=O)Cc1ccccc1` stands -3.26% [at 35.3 µM]; under `C=CC(OCC)OCC`, -3.16%.
For the compound `CCCCCCCCSCC`, the “cytotoxicity increase” value was -2.7%.
Still for that read-out and setting: under `Cc1[nH]cnc1-c1ccc(Cl)cc1` stands 0.0924% [at 35.3 µM].
As for `c1ccc2c(c1)ccc1c3ccccc3ccc21`, the “cytotoxicity increase” value was 2.99% [at 35.3 µM].
Consider `NS(=O)(=O)c1cc2c(cc1Cl)CN(C1CCCCC1)C2=O`, for which the “cytotoxicity increase” value was -4.58% [at 35.3 µM].
On the same count and under the same terms, then `Oc1cn2c(n1)Nc1ccc(Cl)c(Cl)c1C2`, with 1.16% [at 15.8 µM].
`CCOC(=O)c1ncn2c1CN(C)C(=O)c1cc(F)ccc1-2`: the “cytotoxicity increase” value was -1.86% [at 35.3 µM].
Same read-out and setting: then `CN1C(C)(C)CCCC1(C)C`, with 2.2% [at 35.3 µM]; and `CC(C)(C)c1cc(CCC(=O)NN)cc(C(C)(C)C)c1O`, with 1.95%; and `C[Si](C)=O`, with 1.88% [at 6.97 µM].
Same read-out and setting: under `CCc1ccc(C=O)cc1` stands 20.7%.
Same read-out and setting: then `CC(=O)OC(C)OC(=O)C(C)c1ccc(-c2ccccc2)c(F)c1` (centres undefined), with -14.2% [at 35.3 µM].
Take `COP(=O)(OC)OC(c1ccc(Cl)cc1)P(=O)(OC)OC` (centres undefined): the “cytotoxicity increase” value was -0.795% [at 35.3 µM].
In the case of `CCOCCOCCOCC`, the “cytotoxicity increase” value is -6.3%.
On to `CC1=C(C(=O)O)N2C(=O)[C@@H](NC(=O)[C@H](N)c3ccc(O)cc3)[C@H]2SC1`, for which the “cytotoxicity increase” value is 8.71% [at 35.3 µM].
With `COc1ccc2c(c1OC)C(=O)O[C@@H]2[C@H]1c2c(cc3c(c2OC)OCO3)CCN1C`, the “cytotoxicity increase” value was -5.87% [at 35.3 µM].
As to `CC(C)CC(=O)O`, the “cytotoxicity increase” value is -2.17%.
As to `CC(COC(C)(C)C)OCCCO` (centres undefined), the “cytotoxicity increase” value is -15.3%.
In the case of `CC(C)CCCCOC(=O)c1ccccc1C(=O)OCCCCC(C)C`, the “cytotoxicity increase” value was -7.54%.
Same read-out and setting: under `CC(CO)c1ccccc1` (centres undefined) stands 9.98%.
As for `CC(=O)NCc1c(I)c(NC(C)=O)c(I)c(C(=O)O)c1I`, the “cytotoxicity increase” value was -0.647% [at 35.3 µM].
Regarding `CCOC(=O)c1ccc(OC(=O)CCCCCN=C(N)N)cc1`, the “cytotoxicity increase” value is -8.6% [at 35.3 µM].
The same measure, in the same setting: under `CC(C)(C)c1n[nH]c(=S)n(N)c1=O` stands 13.1%.
The same measure, in the same setting: under `CCCCOC(=O)c1ccccc1` stands 0.281%; under `CCCCCCN`, -0.113%.
With `Cc1ccccc1OCC(O)CO` (centres undefined), the “cytotoxicity increase” value is -1.64% [at 35.3 µM].
Same read-out and setting: under `COC(=O)C1CC(=O)C(C(=O)OC)CC1=O` (centres undefined) stands 10.4% [at 6.97 µM]; under `BrCc1cccc(Oc2ccccc2)c1`, 9.66%.
